# Assay results reported in PMC6212833.
# The whole screen tested about 2,000 compounds, of which about 15 (0.8%) showed an effect of 50% or more. Many of the other results were omitted from the sample, so strong results are more common in it than they were.
# Tested on: Balamuthia mandrillaris (ATCC PRA-291) trophozoites, axenic culture
# Experiment: primary screen, percent inhibition; higher = more effect of the substance;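 also: 0% = vehicle wells and 100% = lysate wells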
# Settings: 20 µM
# Method in brief: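 Trophozoites (3,000/well) in axenic medium exposed to library drugs at 20 µM in 0.2% DMSO for 72 h; viability by CellTiter Glo luminescence at 2, 4 and 8 h. Controls: vehicle and freeze-thaw amoeba lysate; B-score corrects row, column and edge effects.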
row,SMILES,% Inhibition [%]
1,N[C@@H](CSSC[C@H](N)C(=O)O)C(=O)O,-0.0671
2,Cc1cccc(C)c1NC(=O)C1CCCCN1C (stereo not drawn),13.3
3,NC(=O)[C@@H]1CCCN1C(=O)[C@H](Cc1cnc[nH]1)NC(=O)[C@@H]1CCC(=O)N1,9.33
4,C[N+]1(C)C2CC(OC(=O)[C@@H](CO)c3ccccc3)CC1C1OC12 (stereo partly drawn),15.9
5,CNC1(c2ccccc2Cl)CCCCC1=O (stereo not drawn),1.15
6,COc1cc2nc(N(C)CCCNC(=O)C3CCCO3)nc(N)c2cc1OC (stereo not drawn),24.3
7,CCC(=O)NCC[C@@H]1CCc2ccc3c(c21)CCO3,16.9
8,Cc1cccc(C)c1NC1=NCCCS1,8.96
9,O=C(O)CCC(=O)OC[C@@H](NC(=O)C(Cl)Cl)[C@H](O)c1ccc([N+](=O)[O-])cc1,-36.5
10,CCCCCCOC(=O)/N=C(\N)c1ccc(NCc2nc3cc(C(=O)N(CCC(=O)OCC)c4ccccn4)ccc3n2C)cc1 [756753-L2],20.4
11,C[C@]12CCC3c4ccc(O)cc4CCC3C1C[C@@H](O)[C@@H]2O (stereo partly drawn),-15
12,CO/N=C(\C(=O)NC1C(=O)N2C(C(=O)OCOC(=O)C(C)(C)C)=C(/C=C\c3scnc3C)CSC12)c1csc(N)n1 (stereo not drawn),-4.68
13,CO/N=C(/C(=O)NC1C(=O)N2C(C(=O)O)=C(COC(N)=O)CSC12)c1ccco1 (stereo not drawn),41.1
14,CN1C2CCC1CC(OC(=O)[C@H](CO)c1ccccc1)C2 (stereo partly drawn),23
15,CC(=O)OCC(=O)[C@@]1(O)CCC2C3CCC4=CC(=O)CC[C@]4(C)[C@@]3(F)[C@@H](O)C[C@@]21C (stereo partly drawn),12.2
16,Cc1nnc2n1-c1ccc(Cl)cc1C(c1ccccc1)=NC2,-8.66
17,NC[C@H]1O[C@H](O[C@H]2[C@H](O)[C@@H](O[C@H]3O[C@H](CO)[C@@H](O)[C@H](N)[C@H]3O)[C@H](N)C[C@@H]2N)[C@H](O)[C@@H](O)[C@@H]1O,16
18,O=C(Nc1cccc2c(=O)cc(-c3nn[nH]n3)oc12)c1ccc(OCCCCc2ccccc2)cc1,-2.25
19,CC[N+](CC)(CC(=O)Nc1c(C)cccc1C)Cc1ccccc1,14
20,CCC1C(C)=NN=C(c2ccc(OC)c(OC)c2)c2cc(OC)c(OC)cc21 (stereo not drawn),11.9
21,COc1ccc2[nH]c(S(=O)Cc3ncc(C)c(OC)c3C)nc2c1 (stereo not drawn) [255785-L6],24.6

row,SMILES,% Inhibition [%]
1,C[N+](C)(C)CCCCCC[N+](C)(C)C,26
2,CN/C(=C/[N+](=O)[O-])NCCSCc1ccc(CN(C)C)o1,7.74
3,COc1cc2ncnc(Nc3ccc(F)c(Cl)c3)c2cc1OCCCN1CCOCC1 [756745-L3],-9.92
4,C[N+](C)(C)CCOC(N)=O,-7.4
5,C/C(=C\C(=O)OCCCCCCCCC(=O)O)C[C@@H]1OC[C@H](C[C@@H]2O[C@H]2[C@@H](C)[C@H](C)O)[C@@H](O)[C@H]1O,26.3
6,CC(C)(C)NC[C@H](O)COc1nsnc1N1CCOCC1,-3.01
7,S=P(N1CC1)(N1CC1)N1CC1,27.8
8,COc1ccc2c3c1O[C@H]1[C@@H](O)C=C[C@H]4[C@@H](C2)N(C)CC[C@@]341,10.8
9,C[N+]1(C)[C@@H]2C[C@@H](OC(=O)C(O)(c3cccs3)c3cccs3)C[C@H]1[C@@H]1O[C@@H]12,11.2
10,CO[C@H]1/C=C/O[C@@]2(C)Oc3c(C)c(O)c4c(O)c(c(/C=N\N5CCN(C)CC5)c(O)c4c3C2=O)NC(=O)/C(C)=C\C=C\C(C)[C@H](O)[C@@H](C)[C@@H](O)[C@@H](C)[C@@H](OC(C)=O)[C@@H]1C (stereo partly drawn),30.6
11,CN(C)CCC[C@@]1(c2ccc(F)cc2)OCc2cc(C#N)ccc21 [131042-L4],26.2
12,CN/C(=C\[N+](=O)[O-])NCCSCc1csc(CN(C)C)n1,23.7
13,CCN(CC)C(=O)C1CN2CCc3cc(OC)c(OC)cc3C2CC1OC(C)=O (stereo not drawn),18.9
14,CCCCCCCCCCOc1cc2c(O)c(C(=O)OCC)cnc2cc1OCC,-12.8
15,C=CCNc1nc(NCC=C)nc(N2CCN(C(c3ccc(F)cc3)c3ccc(F)cc3)CC2)n1,13.4
16,C=CC[C@]1(O)CC[C@H]2[C@@H]3CCC4=CCCC[C@@H]4[C@H]3CC[C@@]21C,5.59
17,CCN(CC)CCNc1ccc(CO)c2sc3ccccc3c(=O)c12,0.0147
18,CC(=O)OCC(=O)[C@@]12OC(C)(C)O[C@@H]1C[C@H]1[C@@H]3C[C@H](F)C4=CC(=O)C=C[C@]4(C)[C@@]3(F)[C@@H](O)C[C@@]12C,11.4
19,CCN(CC)C(C)CN1c2ccccc2Sc2ccccc21 (stereo not drawn),8.27
20,CO/N=C(/C(=O)NC1C(=O)N2C(C(=O)O)=C(C[N+]3(C)CCCC3)CSC12)c1csc(N)n1 (stereo not drawn),21.4
21,CN(C)C(=O)Oc1cc(OC(=O)N(C)C)cc(C(O)CNC(C)(C)C)c1 (stereo not drawn) [255708-L4],12
